Experimental data reported in PubChem BioAssay (NCATS).
Inconclusive results are not listed. Activity calls are given as the source filed them. Calls come from the whole dose curve; as a rule, active = well fitted curve in the direction sought with a large enough effect; inconclusive = small, poorly fitted or top-dose-only effect, or another doubt; inactive = no such curve, though single readings can be large; an effect the other way counts as inactive or inconclusive.

Key:
[1] = target: Glutathione peroxidase 1 (Homo sapiens) (UniProt P07203); assay: Primary qHTS Assay for Inhibitors of Recombinant Selenoprotein Glutathione Peroxidase 1 (GPX1) (AID 1845191); note: nearly all actives have a fitted effect of over 65% in size; note: potency is the fitted concentration of half-maximal effect
Sequence of Glutathione peroxidase 1 (Homo sapiens) (P07203 whole entry, looked up): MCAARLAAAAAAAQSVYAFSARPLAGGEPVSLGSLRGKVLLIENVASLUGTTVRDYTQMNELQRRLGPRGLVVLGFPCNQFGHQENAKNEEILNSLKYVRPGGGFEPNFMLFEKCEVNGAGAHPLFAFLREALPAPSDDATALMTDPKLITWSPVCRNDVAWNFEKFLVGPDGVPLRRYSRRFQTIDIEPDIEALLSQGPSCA
Procedure, shortened: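 GPX1 10 nM, GR 100 nM, GSH 1 mM, NADPH 0.5 mM, CHP 0.5 mM (final). 30-min cpd preincubation, RT. Ex340/Em450 read t=0, t=15 min.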

[2] = Quantitative High-Throughput drug screen in 47 multiple myeloma cell lines against the NCATS MIPE library collection: FR4_PLB cell viability assay (AID 1918924; note: nearly all actives have a fitted effect of over 35% in size; note: potency is the fitted concentration of half-maximal effect)
Procedure, shortened: (§1)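 qHTS of the MIPE 4.0 collection: 500 myeloma cells/well, 48 h drug exposure at 37C in 5% CO2, then CellTiter-Glo for 5 min at room temperature before luminescence reading.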

[3] = Quantitative High-Throughput drug screen in 47 multiple myeloma cell lines against the NCATS MIPE library collection: Delta47_JCRB cell viability assay (AID 1918925; note: nearly all actives have a fitted effect of over 45% in size; note: potency is the fitted concentration of half-maximal effect)
Procedure, shortened: (§2)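 Steps: seed 500 cells per well; pin-transfer MIPE 4.0 library; incubate 48 h at 37C, 5% CO2, humidified; add CellTiter-Glo, 5 min room temperature; read luminescence.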

[4] = Quantitative High-Throughput drug screen in 47 multiple myeloma cell lines against the NCATS MIPE library collection: AMO1_DSMZ cell viability assay (AID 1918927; note: nearly all actives have a fitted effect of over 30% in size; note: potency is the fitted concentration of half-maximal effect)
Procedure, shortened: as §2

[5] = Quantitative High-Throughput drug screen in 47 multiple myeloma cell lines against the NCATS MIPE library collection: Karpas620_DSMZ cell viability assay (AID 1918959); note: nearly all actives have a fitted effect of over 30% in size; note: potency is the fitted concentration of half-maximal effect
Procedure, shortened: as §1

[6] = target: Luciferin 4-monooxygenase (Photinus pyralis) (UniProt P08659); assay: Primary firefly luciferase (FLuc) qHTS assay for identification of artifact compounds. (AID 1845220); note: nearly all actives have a fitted effect of over 60% in size; note: potency is the fitted concentration of half-maximal effect
Procedure, shortened: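 qHTS, 15 min compound preincubation with substrate (10 uM luciferin, 10 uM ATP) at RT, then 10 nM FLuc; 5 min; luminescence; % inhibition vs no-enzyme/DMSO controls, 4-parameter Hill fit.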

[7] = Primary fluorescence-based thiol-reactive (MSTI) qHTS assay for identification of artifact compounds. (AID 1845221);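 note: series mostly up to about 54 µM; thiol-reactive compounds lower the probe fluorescence signal; nearly all actives have a fitted effect of over 65% in size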
Procedure, shortened: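 Reactivity toward the thiol probe MSTI (4 uM) is scored by fluorescence at Ex/Em 525/598 nm after 1 h at room temperature. Acetyl-MSTI and MSTI define the activity scale.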

[8] = tested on: Nanoluciferase (engineered Oplophorus gracilirostris luciferase); assay: Primary Nanoluciferase (NLuc) qHTS assay for identification of artifact compounds. (AID 1845222); note: series mostly up to about 54 µM
Procedure, shortened: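 Luminescence read-out of secreted NLuc in S16 cell conditioned medium (1:55); compounds tested with 15 min RT preincubation, then Nano-Glo substrate 1:100, 5 min. % inhibition vs no-enzyme and DMSO controls, 4-parameter Hill fit.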

[9] = Quantitative High-Throughput drug screen in 47 multiple myeloma cell lines against the NCATS MIPE library collection: EJM_DSMZ cell viability assay (AID 1918926; note: nearly all actives have a fitted effect of over 30% in size; note: potency is the fitted concentration of half-maximal effect)
Procedure, shortened: as §2

[10] = Quantitative High-Throughput drug screen in 47 multiple myeloma cell lines against the NCATS MIPE library collection: ARP1_JJKsccF8 cell viability assay (AID 1918928; note: nearly all actives have a fitted effect of over 40% in size; note: potency is the fitted concentration of half-maximal effect)
Procedure, shortened: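 Cell viability inhibition in this qHTS is measured via ATP content (CellTiter-Glo) after 48 h drug exposure at 37 °C. Wells hold 500 cells; DMSO-treated wells define 100% and medium-only wells 0%.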

[11] = Quantitative High-Throughput drug screen in 47 multiple myeloma cell lines against the NCATS MIPE library collection: ARD_JJKsccE7 cell viability assay (AID 1918929; note: potency is the fitted concentration of half-maximal effect)
Procedure, shortened: as §2

[12] = target: Phospholipid hydroperoxide glutathione peroxidase GPX4 (Homo sapiens) (UniProt P36969); assay: Primary qHTS Assay for Inhibitors of Recombinant Selenoprotein Glutathione Peroxidase 4 (GPX4) (AID 1845192); note: nearly all actives have a fitted effect of over 65% in size
Sequence of Phospholipid hydroperoxide glutathione peroxidase GPX4 (Homo sapiens) (P36969 whole entry, looked up): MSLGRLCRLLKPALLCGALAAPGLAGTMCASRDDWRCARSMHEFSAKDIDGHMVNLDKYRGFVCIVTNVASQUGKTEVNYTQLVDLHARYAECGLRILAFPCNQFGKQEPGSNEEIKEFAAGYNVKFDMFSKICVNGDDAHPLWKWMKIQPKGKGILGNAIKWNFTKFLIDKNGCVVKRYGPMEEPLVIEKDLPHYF
Procedure, shortened: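 qHTS, GR-coupled: GPX4 200 nM + cpd 30 min RT → GSH 1 mM, NADPH 0.5 mM, GR 100 nM → CHP 0.5 mM start; fluor 340/450 at t0 and t15 min; no-enzyme wells as control.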

[13] = Primary redox qHTS assay for identification of artifact compounds. (AID 1845223)
Procedure, shortened: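 Redox-cycling detection via DTT (250 uM final) oxidation coupled to Amplex Red (25 uM)/HRP (250 mU/mL) in HBSS. 15 min preincubation plus 30 min after DTT, room temperature. Ex/Em 525/598 nm; 4-parameter Hill fit against DMSO and 10 uM DA3003.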

Measured: Potency

O=C(NCc1ccncc1)C12C[C@H]3C[C@@H](C1)CC(c1ccc(Cl)cc1)(C3)C2
inactive: [1]
active: [2] 14.8 µM | [3] 16.6 µM | [4] 9.35 µM | [5] 9.35 µM

COc1cc2nc(-c3ccc(N4CCN(C)CC4)cc3)nc(NCCN3CCOCC3)c2cc1OC
inactive: [1] | [6] | [7] | [8]
active: [2] 0.0296 µM | [3] 0.148 µM | [9] 0.0264 µM | [4] 0.148 µM | [10] 0.059 µM | [11] 0.296 µM | [5] 0.118 µM

Cc1ccc(C(=O)Nc2cccc(C(F)(F)F)c2)cc1Nc1nc(-c2cccnc2)nc2c1cnn2C
inactive: [1] | [11] | [5]
active: [2] 9.35 µM | [3] 5.26 µM | [9] 18.7 µM | [10] 10.5 µM

COc1cc2ncnc(Nc3ccc(F)c(Cl)c3)c2cc1OCCCN1CCOCC1
inactive: [12] | [6] | [7] | [8] | [13]
active: [2] 19.1 µM | [3] 5.4 µM | [9] 6.05 µM | [4] 4.81 µM | [10] 48.1 µM | [5] 6.79 µM

O=C(O)c1ccc(-c2c[nH]c3ncc(-c4ccccc4)cc23)cc1C1CCCC1
inactive: [1] | [9] | [10] | [5]
active: [4] 2.96 µM | [11] 0.935 µM

COc1ccc(-c2coc3cc(O)cc(O)c3c2=O)cc1
inactive: [1] | [2] | [3] | [10]
active: [5] 18.7 µM

C[C@@H](O)[C@H]1C(=O)N2C(C(=O)O)=C(S[C@@H]3CN[C@H](C(=O)N(C)C)C3)[C@H](C)[C@H]12
inactive: [12]

CC(=O)Nc1ccc([C@H](C)C(=O)Nc2ncc(C(C)C)s2)cc1
inactive: [12] | [6] | [7] | [8] | [13]
active: [2] 1.87 µM | [3] 1.48 µM | [9] 0.743 µM | [4] 0.662 µM | [10] 2.64 µM | [5] 2.35 µM

O=C1C[C@@H](c2ccc(O)cc2)Oc2cc(O)cc(O)c21
inactive: [1] | [2] | [3] | [9] | [10] | [5]

Cc1ccc(F)c(NC(=O)Nc2ccc(-c3cccc4[nH]nc(N)c34)cc2)c1
active: [2] 14.8 µM | [3] 13.2 µM | [4] 10.5 µM | [10] 26.4 µM | [11] 3.32 µM | [5] 20.9 µM
inactive: [1]

N[C@H](CSC(c1ccccc1)(c1ccccc1)c1ccccc1)C(=O)O
inactive: [1]
active: [2] 5.26 µM | [3] 7.43 µM | [9] 18.7 µM | [4] 23.5 µM | [10] 13.2 µM

COc1ccc(C2Sc3ccccc3N(CCN(C)C)C(=O)C2OC(C)=O)cc1 (stereo unspecified)
not listed: [1] | [4] | [9] | [10]
inactive: all other assays above

O=C(O)C(O)Cc1ccc(O)c(O)c1 (stereo unspecified)
active: [9] 23.5 µM | [10] 23.5 µM
inactive: [1] | [4] | [5]

CN(C)c1cc(NC(=O)CNC(C)(C)C)c(O)c2c1C[C@@H]1C[C@H]3[C@H](N(C)C)C(=O)C(C(N)=O)=C(O)[C@@]3(O)C(=O)C1=C2O
not listed: [6] | [7] | [8] | [12] | [13]
inactive: all other assays above

CCCCCNC(=O)N1CCC(CN(Cc2ccc(Cl)cc2)Cc2ccc([N+](=O)[O-])s2)C1 (stereo unspecified)
active: [1] 2.05 µM | [2] 23.5 µM | [4] 18.7 µM | [5] 18.7 µM

C=C1C(=O)[C@@]23C(CC[C@@H]1[C@H]2O)[C@@]12CO[C@]3(O)[C@@H](O)[C@@H]1C(C)(C)CC[C@@H]2O (stereo partly specified)
inactive: [12] | [6] | [7] | [8] | [13]
active: [2] 6.62 µM | [3] 3.72 µM | [9] 2.96 µM | [4] 1.48 µM | [10] 5.9 µM | [11] 1.48 µM | [5] 0.935 µM

COCCOC(=O)C1=C(C)NC2=C(C(=O)CC(c3ccccc3OC)C2)C1c1cccc(O)c1 (stereo unspecified)
inactive: [12] | [6] | [7] | [8] | [13]
active: [2] 14.8 µM | [3] 1.05 µM | [4] 11.8 µM | [10] 10.5 µM

C[C@H](NC(=O)c1sccc1OCc1ccc(Cl)cc1)c1ccccc1
active: [3] 20.9 µM
inactive: [1] | [5]

C[C@H](NC(=O)C(=O)Nc1ccccc1C(C)(C)C)C(=O)N[C@@H](CC(=O)O)C(=O)COc1c(F)c(F)cc(F)c1F
inactive: [1] | [3] | [9]
active: [4] 4.69 µM | [10] 14.8 µM | [11] 1.18 µM | [5] 2.64 µM

COc1ccc(-c2cc(=O)c3c(O)cc(O)cc3o2)cc1O
inactive: [1]
active: [3] 4.69 µM | [9] 4.69 µM | [4] 5.26 µM | [11] 6.62 µM

CCOC(=O)C1=C(N)Oc2ccc(Br)cc2C1C(C#N)C(=O)OCC (stereo unspecified)
inactive: [1] | [6] | [8] | [13]
active: [2] 20.9 µM | [3] 14.8 µM | [9] 20.9 µM | [5] 18.7 µM

O=c1cc(CN2CCOCC2)occ1OCCCCCSc1ccnc2cc(C(F)(F)F)ccc12
active: [3] 6.62 µM | [4] 18.7 µM | [10] 20.9 µM
inactive: [1] | [6] | [7] | [8]

O=c1cc(N2CCOCC2)oc2c(-c3cccc4c3sc3ccccc34)cccc12
active: [2] 20.9 µM | [3] 3.32 µM | [4] 5.26 µM | [11] 11.8 µM | [5] 16.6 µM
inactive: [1]

COc1ccc2c(Oc3ccc(NC(=O)c4c(C)n(CC(C)(C)O)n(-c5ccccc5)c4=O)cc3F)ccnc2c1
inactive: [12] | [6] | [7] | [8] | [13]
active: [2] 26.4 µM | [3] 23.5 µM | [5] 23.5 µM

c1ccc2c(-c3cnn4cc(-c5ccc(N6CCNCC6)cc5)cnc34)ccnc2c1
inactive: [1]
active: [9] 11.8 µM

c1cc(-c2sc(-c3ccncc3)c(-c3ccncc3)c2-c2ccncc2)ccn1
inactive: [1] | [10] | [5]

COC1CCC(N(C(=O)C2CCC(C)CC2)c2cc(C3=CCCCC3)sc2C(=O)O)CC1 (stereo unspecified)
inactive: [1] | [11] | [5]

O=C(Nc1c(Cl)cncc1Cl)c1ccc(OC(F)F)c(OCC2CC2)c1
inactive: [12] | [2] | [9] | [4] | [10] | [5]
active: [3] 26.4 µM

Cc1c(NC(=O)c2ccc(C(C)(C)C)cc2)cccc1-c1cn(C)c(=O)c(Nc2ccc(C(=O)N3CCOCC3)cc2)n1
active: [6] 5.88 µM | [2] 23.5 µM | [3] 23.5 µM | [9] 18.7 µM | [5] 9.35 µM
inactive: [12] | [8] | [13]

Nc1ncnc2c1nc(Cl)n2[C@@H]1O[C@H](CO)[C@@H](O)[C@@H]1O
inactive: [12]
active: [3] 23.5 µM | [9] 18.7 µM | [4] 2.35 µM | [10] 13.2 µM | [11] 14.8 µM | [5] 14.8 µM

O=C(O)[C@H]1O[C@H](Oc2cc3oc(-c4ccccc4)cc(=O)c3c(O)c2O)[C@H](O)[C@@H](O)[C@H]1O
active: [2] 26.4 µM

CC=CC(=O)N(CC)c1ccccc1C
active: [10] 5.26 µM
inactive: [2] | [3] | [9] | [4] | [11] | [5]

CC(C)[C@H](CO)Nc1nc(Nc2ccc(C(=O)O)c(Cl)c2)c2ncn(C(C)C)c2n1
active: [3] 1.48 µM
inactive: [12] | [6] | [8] | [13]

NC(=O)c1ccc2nc(-c3ccc(Oc4ccc(Cl)cc4)cc3)[nH]c2c1
inactive: [7] | [8] | [13] | [9]
active: [6] 3.38 µM | [2] 0.166 µM | [3] 0.0264 µM | [4] 1.48 µM | [11] 5.9 µM

COC[C@@H](c1ccc(C(F)(F)F)cc1)N1CCN(C2(C)CCN(C(=O)c3c(C)ncnc3C)CC2)C[C@H]1C
active: [3] 23.5 µM | [4] 16.6 µM
inactive: [2] | [9] | [10]

C=C1C(=O)OC(CCCCCCCC)C1C(=O)O (stereo unspecified)
inactive: [12] | [4] | [10] | [11]
active: [3] 14.8 µM

CN(C)Cc1ccc(-c2nc3cccc4c3n2CCNC4=O)cc1
inactive: [6] | [7] | [8] | [13]
active: [2] 23.5 µM | [3] 23.5 µM | [9] 20.9 µM | [4] 18.7 µM | [11] 29.6 µM | [5] 23.5 µM

Oc1ccc(C2=Cc3ccc(O)cc3OC2)cc1
inactive: [12]
active: [2] 1.32 µM | [3] 0.833 µM | [9] 2.35 µM | [4] 2.64 µM | [10] 4.18 µM

CC[C@@]1(O)C[C@H](O[C@H]2C[C@H](N(C)C)[C@H](O[C@H]3C[C@H](O)[C@H](O[C@H]4CCC(=O)[C@H](C)O4)[C@H](C)O3)[C@H](C)O2)c2c(cc3c(c2O)C(=O)c2c(O)cccc2C3=O)[C@@H]1C(=O)OC
active: [2] 0.332 µM | [3] 0.0662 µM | [9] 0.469 µM | [4] 0.833 µM | [10] 1.05 µM | [11] 5.26 µM
